# Data from PubChem BioAssay.
# Records with an inconclusive call do not appear. The source made the active and inactive calls.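 The calls were made as follows, unless noted: active = normalized viability below 100% at a tested concentration; inactive = the rest.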
# How the values were obtained:
# [1] = viability loss in pontine glioma line – cell-based, SU-DIPG-IV, MIPE4.0, CellTiter-Glo, qHTS, dose response (AID 1347063; cut-off not given, nearly all actives have AC50 up to about 30 µM;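 also: compound exposure lasted 48 hours before the viability readout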); settings: CellTiter-Glo ATP luminescence
# [2] = viability loss in pontine glioma line – cell-based, SU-DIPG-XIII, MIPE5.0, CellTiter-Glo, qHTS, dose response (AID 1347064; cut-off not given, nearly all actives have AC50 up to about 23 µM;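 as to AC50: cells exposed to compound for 48 hours before the viability read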); settings: CellTiter-Glo ATP luminescence
# [3] = viability loss in pontine glioma line – cell-based, SU-DIPG-XXV, MIPE5.0, CellTiter-Glo, qHTS, dose response (AID 1347065; cut-off not given, nearly all actives have AC50 up to about 26 µM;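 also: cells exposed to compound for 48 hours before ATP readout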); settings: CellTiter-Glo ATP luminescence
# [4] = JHH-DIPG-1 glioma cell viability, MIPE5.0 library, CellTiter-Glo luminescence, qHTS (AID 1347067; cut-off not given, nearly all actives have AC50 up to about 26 µM;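 also: cells exposed to compound for 48 hours before readout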); settings: JHH-DIPG-1 glioma viability, CellTiter-Glo ATP luminescence
# [5] = growth inhibition of DIPG cells – cell-based, MIPE5.0 library, qHTS (AID 1347068; cut-off not given, nearly all actives have IC50 up to about 30 µM;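 as to IC50: cells exposed to compound for 48 hours before viability readout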); settings: SU-DIPG-XXV viability
# [6] = viability loss with induced miR-34 in A549 – imaging, A549 dox-inducible miR-34, nuclei and caspase counts, primary screen (AID 1347080;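 active = compounds whose cell count with miR-34 switched on is under 0.7 times the count with it off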); settings: A549 miR-34 inducible, Hoechst nuclei count, 48 h
# [7] = MELAS cybrid and Rieske KO viability enhancers – cell-based, MELAS cybrids, Rieske KO mouse fibroblasts, CellTiter-Glo, primary screen (AID 1508586;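 active = mean z-score across replicates of 1.96 or higher in either the MELAS or the Rieske mutant cell line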;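 also: z relative to plate mean and SD of compound and empty wells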); settings: low glucose
# [8] = compounds altering HSF1 focus formation in cells – imaging, Selleck Cancer Library (AID 1347162; in the data active = plate-normalised HSF1 focus index below about 0.46); settings: human cells, HSF1 nuclear foci imaging, at 10 µM; SSMD: measured here: HSF1 foci SSMD mean; cell count: measured here: cell number; plate-normalised HSF1 focus index: stronger effect = lower value
# [9] = drug combination growth inhibition, ovarian cancer – cell-based, oncology-focused library, rucaparib conditional, profiling panel (AID 1508598); settings: patient-derived ovarian cancer cells, CellTiter-Glo viability, 144 h, stronger effect = lower value
# [10] = growth inhibition of DIPG cells – cell-based, MIPE4.0 library, CellTiter-Glo luminescence, qHTS (AID 1347066; cut-off not given, nearly all actives have AC50 up to about 30 µM;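 also: cells exposed to compound for 48 hours before readout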); settings: SU-DIPG-VI viability, CellTiter-Glo ATP luminescence
# [11] = at 0.000305 µM, OCI-C5x cells, with rucaparib 10 µM, 100% = cells with rucaparib alone
# [12] = at 0.000305 µM, OCI-C5x cells, without rucaparib
# [13] = at 0.000305 µM, OCI-P5x cells, with rucaparib 20 µM, 100% = cells with rucaparib alone
# [14] = at 0.000305 µM, OCI-P5x cells, without rucaparib
# [15] = at 0.00122 µM, OCI-C5x cells, with rucaparib 10 µM, 100% = cells with rucaparib alone
# [16] = at 0.00122 µM, OCI-C5x cells, without rucaparib
# [17] = at 0.00122 µM, OCI-P5x cells, with rucaparib 20 µM, 100% = cells with rucaparib alone
# [18] = at 0.00122 µM, OCI-P5x cells, without rucaparib
# [19] = at 0.00488 µM, OCI-C5x cells, with rucaparib 10 µM, 100% = cells with rucaparib alone
# [20] = at 0.00488 µM, OCI-C5x cells, without rucaparib
# [21] = at 0.00488 µM, OCI-P5x cells, with rucaparib 20 µM, 100% = cells with rucaparib alone
# [22] = at 0.00488 µM, OCI-P5x cells, without rucaparib
# [23] = at 0.0195 µM, OCI-C5x cells, with rucaparib 10 µM, 100% = cells with rucaparib alone
# [24] = at 0.0195 µM, OCI-C5x cells, without rucaparib
# [25] = at 0.0195 µM, OCI-P5x cells, with rucaparib 20 µM, 100% = cells with rucaparib alone
# [26] = at 0.0195 µM, OCI-P5x cells, without rucaparib
# [27] = at 0.0781 µM, OCI-C5x cells, with rucaparib 10 µM, 100% = cells with rucaparib alone
# [28] = at 0.0781 µM, OCI-C5x cells, without rucaparib
# [29] = at 0.0781 µM, OCI-P5x cells, with rucaparib 20 µM, 100% = cells with rucaparib alone
# [30] = at 0.0781 µM, OCI-P5x cells, without rucaparib
# [31] = at 0.313 µM, OCI-C5x cells, with rucaparib 10 µM, 100% = cells with rucaparib alone
# [32] = at 0.313 µM, OCI-C5x cells, without rucaparib
# [33] = at 0.313 µM, OCI-P5x cells, with rucaparib 20 µM, 100% = cells with rucaparib alone
# [34] = at 0.313 µM, OCI-P5x cells, without rucaparib
# [35] = at 1.25 µM, OCI-C5x cells, with rucaparib 10 µM, 100% = cells with rucaparib alone
# [36] = at 1.25 µM, OCI-C5x cells, without rucaparib
# [37] = at 1.25 µM, OCI-P5x cells, with rucaparib 20 µM, 100% = cells with rucaparib alone
# [38] = at 1.25 µM, OCI-P5x cells, without rucaparib
# [39] = at 5 µM, OCI-C5x cells, with rucaparib 10 µM, 100% = cells with rucaparib alone
# [40] = at 5 µM, OCI-C5x cells, without rucaparib
# [41] = at 5 µM, OCI-P5x cells, with rucaparib 20 µM, 100% = cells with rucaparib alone
# [42] = at 5 µM, OCI-P5x cells, without rucaparib
compound,measurement,setting,value
O=c1cc(CN2CCOCC2)occ1OCCCCCSc1ccnc2cc(C(F)(F)F)ccc12,outcome,[1],inactive
same,AC50,[2],18.6 µM (active)
same,AC50,[3],23.5 µM (active)
same,AC50,[4],18.6 µM (active)
same,IC50,[5],20.9 µM (active)
same,fold change,"[6]; stronger effect = lower value, cell number ratio, induced over uninduced",0.876 (inactive)
same,fold change,[6]; measured here: relative caspase fold change +Dox/-Dox,0.509
same,cell count,"[6]; measured here: total cells with miR-34 induction, stronger effect = lower value",6290
same,cell count,[6]; measured here: total cells without miR-34 induction,7180
same,z-score,"[7]; MELAS cybrid survival, CellTiter-Glo 48 h, stronger effect = higher value",-0.449 (inactive)
same,z-score,"[7]; Rieske KO mouse fibroblast survival, CellTiter-Glo 72 h",0.747
CC[C@H](Nc1ncnc2nc[nH]c12)c1nc2cccc(F)c2c(=O)n1-c1ccccc1,AC50,[1],16.6 µM (active)
same,outcome,[2],inactive
same,outcome,[4],inactive
same,outcome,[5],inactive
same,SSMD,[8],2.21
same,cell count,[8],7370
same,plate-normalised HSF1 focus index,[8],1.08 (inactive)
same,viability,[9]; [11],99.3% (active)
same,viability,[9]; [12],121% (inactive)
same,viability,[9]; [13],96.5% (active)
same,viability,[9]; [14],104% (inactive)
same,viability,[9]; [15],104% (inactive)
same,viability,[9]; [16],124% (inactive)
same,viability,[9]; [17],98.6% (active)
same,viability,[9]; [18],105% (inactive)
same,viability,[9]; [19],108% (inactive)
same,viability,[9]; [20],116% (inactive)
same,viability,[9]; [21],82.2% (active)
same,viability,[9]; [22],96.9% (active)
same,viability,[9]; [23],101% (inactive)
same,viability,[9]; [24],138% (inactive)
same,viability,[9]; [25],87.8% (active)
same,viability,[9]; [26],105% (inactive)
same,viability,[9]; [27],110% (inactive)
same,viability,[9]; [28],129% (inactive)
same,viability,[9]; [29],96.3% (active)
same,viability,[9]; [30],104% (inactive)
same,viability,[9]; [31],105% (inactive)
same,viability,[9]; [32],119% (inactive)
same,viability,[9]; [33],103% (inactive)
same,viability,[9]; [34],115% (inactive)
same,viability,[9]; [35],103% (inactive)
same,viability,[9]; [36],139% (inactive)
same,viability,[9]; [37],105% (inactive)
same,viability,[9]; [38],109% (inactive)
same,viability,[9]; [39],110% (inactive)
same,viability,[9]; [40],133% (inactive)
same,viability,[9]; [41],98.1% (active)
same,viability,[9]; [42],102% (inactive)
c1ccc(-c2oc3ncnc(NC[C@@H]4CCCO4)c3c2-c2ccccc2)cc1,AC50,[1],20.9 µM (active)
same,AC50,[10],20.9 µM (active)
same,outcome,[5],inactive
C[C@@H](N)c1ccc(C(=O)Nc2ccnc3[nH]ccc23)cc1,AC50,[1],0.418 µM (active)
same,outcome,[10],inactive
same,IC50,[5],18.6 µM (active)
NC(=O)c1cccc2[nH]c(-c3ccc([C@H]4CCCN4)cc3F)nc12,outcome,[1],inactive
same,outcome,[10],inactive
same,outcome,[5],inactive
Cn1cc(-c2cnn3c(N)c(Br)c([C@@H]4CCCNC4)nc23)cn1,AC50,[1],2.09 µM (active)
same,outcome,[4],inactive
CCc1ccc(N(CC(C)C)S(=O)(=O)c2ccc(OCC3CCOCC3)c(CO)c2)cc1,outcome,[2],inactive
same,AC50,[3],20.9 µM (active)
CN(C)CC[C@H](CSc1ccccc1)Nc1ccc(S(=O)(=O)NC(=O)c2ccc(N3CCN(Cc4ccccc4-c4ccc(Cl)cc4)CC3)cc2)cc1[N+](=O)[O-],AC50,[1],7.43 µM (active)
same,AC50,[3],0.934 µM (active)
same,AC50,[10],2.35 µM (active)
same,AC50,[4],16.6 µM (active)
same,IC50,[5],13.2 µM (active)
same,SSMD,[8],-3.9
same,cell count,[8],6950
same,plate-normalised HSF1 focus index,[8],0.864 (inactive)
same,viability,[9]; [11],121% (inactive)
same,viability,[9]; [12],119% (inactive)
same,viability,[9]; [13],148% (inactive)
same,viability,[9]; [14],108% (inactive)
same,viability,[9]; [15],119% (inactive)
same,viability,[9]; [16],124% (inactive)
same,viability,[9]; [17],135% (inactive)
same,viability,[9]; [18],102% (inactive)
same,viability,[9]; [19],109% (inactive)
same,viability,[9]; [20],114% (inactive)
same,viability,[9]; [21],141% (inactive)
same,viability,[9]; [22],108% (inactive)
same,viability,[9]; [23],85.3% (active)
same,viability,[9]; [24],114% (inactive)
same,viability,[9]; [25],140% (inactive)
same,viability,[9]; [26],101% (inactive)
same,viability,[9]; [27],79.6% (active)
same,viability,[9]; [28],103% (inactive)
same,viability,[9]; [29],135% (inactive)
same,viability,[9]; [30],99.6% (active)
same,viability,[9]; [31],69% (active)
same,viability,[9]; [32],46.2% (active)
same,viability,[9]; [33],121% (inactive)
same,viability,[9]; [34],96.5% (active)
same,viability,[9]; [35],62.2% (active)
same,viability,[9]; [36],91.3% (active)
same,viability,[9]; [37],130% (inactive)
same,viability,[9]; [38],91.4% (active)
same,viability,[9]; [39],7.96% (active)
same,viability,[9]; [40],22.6% (active)
same,viability,[9]; [41],9.56% (active)
same,viability,[9]; [42],75.3% (active)
C[C@]1(CO)CN(c2cc(C(=O)Nc3ccc4c(c3)-c3c(c(C(N)=O)nn3-c3ccc(F)cc3)CC4)c(Cl)cn2)C[C@@]1(C)CO,AC50,[1],2.09 µM (active)
Cc1cc(C(=O)Nc2cc(Oc3ccc4nc(NC(=O)C5CC5)cn4n3)ccc2C)n(C)n1,AC50,[2],10.5 µM (active)
same,AC50,[3],5.9 µM (active)
CC(C)N(CCCNC(=O)Nc1ccc(C(C)(C)C)cc1)C[C@H]1O[C@@H](n2cc(Br)c3c(N)ncnc32)[C@H](O)[C@@H]1O,AC50,[1],14.8 µM (active)
same,IC50,[5],23.5 µM (active)
Cc1c(C(=O)Nc2ccc(N3C[C@@H](C)O[C@@H](C)C3)nc2)cccc1-c1ccc(OC(F)(F)F)cc1,AC50,[1],20.9 µM (active)
same,AC50,[3],20.9 µM (active)
same,AC50,[4],23.5 µM (active)
same,SSMD,[8],-6.97
same,cell count,[8],6140
same,plate-normalised HSF1 focus index,[8],0.637 (inactive)
